Laboratory results published in PubChem BioAssay (NCI).
About 83,000 compounds went through this panel and 20% of them were active in at least one assay; those are over-represented in the sample as a whole.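 Results are percent growth after 48 hours of single-concentration exposure. 100 means growth as in untreated cells, lower positive values show inhibition; negative values down to -100 show cell death.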 Unmarked numbers belong to inactive results. Calls of active or inactive are those of the source. How the source made its calls: active means growth percent below 10; inactive means the rest.

System: MDA-MB-468 breast
Test: NCI-60 one-dose screen, 48 h (100 = growth as untreated, 0 = no growth, -100 = all killed)
Details: 10 µM unless noted

SMILES | growth
CCC(C)CC(CC)NCCN1CCN(C(CC)CC(C)CC)C1=S (stereo not given) | -43.6% (active)
CCC(=O)c1ccc(O)c(OC)c1 | 103%
CCOc1nc(-c2ccccc2)cc2c(O)c(C(=O)N/N=C/c3ccccc3O)[nH]c(=O)c12 | 88.6%
C/C=C(/C(=O)NC(N)=O)C(C)C | 117%
COc1cc(-c2nc3sccn3c2-c2ccnc(S(C)(=O)=O)n2)ccc1F | 72.3%
CCCCC1COc2cccc3c(SCC(=O)N(C)c4cccc(Cl)c4)cc[n+]1c23 (stereo not given) | 104%
CS(=O)(=O)c1cccc(-c2c(-c3cccc(OS(N)(=O)=O)c3)nc3sccn23)c1 | 104%
CSc1nnc(-c2cnn3c2NC(c2ccccc2)C3)n1-c1ccc(C(F)(F)F)cc1 (stereo not given) | 71.1%
COc1ccc(/C=C/c2c(C(=O)/C=C/c3ccc(C(F)(F)F)cc3)c(C)nc3ccccc23)cc1 | -54.5% (active)
FC(F)(F)c1cccc(CNC2CCN(CCc3ccccc3)CC2)c1 | 87.2%
C[C@@H](C[C@H](CCOCc1cccnc1)c1ccccc1)c1cc2ccccc2o1 | 99.5%
Cn1cc(-c2nc(-c3c[nH]c4ncccc34)cs2)c2cc(F)ccc21 | -22.6% (active)
Cc1noc(C)c1CSc1nc2ccccc2n1-c1ccccc1 | 108%
N=C(N)/N=C(\CCc1nc2ccccc2[nH]1)c1nc2ccccc2[nH]1 | 109%
O=C(CN1CCN(c2cc(=O)n(-c3ccccc3)c3ccccc23)CC1)Nc1cccc(C(F)(F)F)c1 | 4.55% (active)
Cc1ccc(C(=O)NCCCNc2nccc(-n3ccc4cccnc43)n2)cc1 | 95.6%
Cc1[nH]c(/C=C/C(=O)c2ccc(C(F)(F)F)c(F)c2)c(C)c1C(=O)NCC(C)C | 93.6%
O=C(N/N=C\c1cc(Br)cc(Br)c1O)N/N=C/c1cc(Br)cc(Br)c1O | 57.7%
COc1ccccc1Nc1nc(-c2cc3cccc(C(F)(F)F)c3oc2=O)cs1 | -2.43% (active)
Cc1ccc(C(=O)c2ccc(CC(=O)N/N=C/c3ccc(O)cc3O)n2C)cc1 | 46.8%

SMILES | growth
O=C(N=c1n(-c2ccccc2)nc2n1CCN2C1=NCCN1)c1ccc(Cl)cc1 | 50.3%
COc1ccc(/C=C(\C#N)n2nnc3cc(F)c(F)cc32)c(OC)c1OC | 35.3%
COc1ccc(/C=C(\C#N)c2cc3ccccc3[nH]2)cc1 | 17.7%
CCN1CCN(Cc2ccc(NC(=O)c3nc4ccc5[nH]ncc5c4c4c3CCCC4)cc2C(F)(F)F)CC1 | -51.9% (active)
C=CC(=O)Nc1ccc2ncnc(Nc3cccc(NS(=O)(=O)CCC)c3Cl)c2c1 | -31.9% (active)
O=C1/C(=C\c2cccn2C(=O)c2ccccc2)c2ccccc2N1c1c(Cl)cccc1Cl | 46.8%
Cn1c(=O)c2c(nc(NC3=NS(=O)(=O)c4ccccc43)n2CC(=O)N2CCc3ccccc32)n(C)c1=O | 102%
CC(=O)/C(=C/c1ccc(Br)cc1)C(=O)c1ccccc1 | 92.3%
COc1cc(N2C(=O)[C@H](O)C2c2ccc(SC)cc2)cc(OC)c1OC (stereo not given in full) | 3.3% (active)
CCN=C1C=CC(=C(c2ccc(N(CC)CC)cc2)c2ccc(N(CC)CC)cc2)c2ccccc21 | -74.1% (active)
CCNC(=O)c1[nH]cc(-c2ccc(OC)cc2)c1-c1cc(OC)cc(OC)c1 | 76.2%
CC(C)(C)[C@H](OCc1cn([C@H]2C[C@@H](O)[C@@H](CO)O2)c(=O)[nH]c1=O)c1ccc(C#Cc2ccccc2)cc1[N+](=O)[O-] | 68.2%
N#Cc1nc(-c2ccccc2)oc1S(=O)(=O)N1CCCCC1 | 21.8%
COC(=O)CNC(=O)[C@H](Cc1ccccc1)NCc1ccncc1 | 97.4%
COC(=O)/C(CCC=C(C)C)=C1\[C@@H](OC(C)=O)C[C@@]2(C)[C@H]1CC(=O)N[C@H]1[C@@]3(C)CCNC(=O)[C@@H](C)[C@@H]3CC[C@@]12C | 99.7%
COc1cccc(C2C3=C(COC3=O)N(CCO)c3cc4c(cc32)CCC4)c1 (stereo not given) | -51.6% (active)
C=CC(=O)Nc1cc2c(Nc3ccc(F)c(Cl)c3)ncnc2cc1C#CC(C)(C)N1CCN(C)CC1 | -61.1% (active)
COc1cc(-c2cc(/C=C/C(C)=O)[nH]n2)cc(OC)c1OC | 54.5%
COC(=O)[C@H](Cc1cn(C)cn1)NC(=O)[C@@H](NC(=O)Nc1cc(C(F)(F)F)cc(C(F)(F)F)c1)C(C)C | -60.4% [100 µM] (active)
O=c1ccn(C2CCCO2)c(=O)[nH]1 (stereo not given) | 104%
